An excerpt weighted towards active compounds, which were near 1.1% of everything screened.
NR5A2 inv ag: LRH-1 (NR5A2) inverse agonists, primary screen, cell-based, luminescence, HEK293T, StAR-luciferase reporter; actives 0.13% (n = 360,000); LRH-1 transfected, 24 h; inhibition, % at 3.6 µM; Nuclear receptor subfamily 5 group A member 2 (Homo sapiens), O00482;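 active = inhibition above the mean inhibition of all tested compounds plus 3 SD, cut at about 73% in these data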;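 also: 0% = DMSO wells and 100% = reporter-only cells lacking LRH-1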
GalR3 antag: GalR3 antagonists in HEK293 cells, primary screen, cell-based, fluorescence readout | Galanin receptor type 3 (Homo sapiens), O60755 | HEK293 GalR3-CNG cAMP membrane potential fluorescence; galR3 body fused to GalR1 C-terminus | inhibition, % at 3 µM | actives 0.44% (n = 360,000);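 active = inhibition above the screen-wide average plus 3 SD, cut at about 13% in these data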;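 also: forskolin and galanin both at EC90 stimulate the cells; cAMP rise reported by CNG channel membrane potential dye signal; 0% = forskolin plus galanin with DMSO and 100% = forskolin alone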
SRC1 inh: SRC1 coactivator transcriptional activity inhibitors, primary screen, cell-based, luminescence. actives 0.12% (n = 360,000). inhibition, % at 3.6 µM. AID 588354, 2011. Nuclear receptor coactivator 1 (Homo sapiens), Q15788. HEK293 GAL4-SRC1 luciferase reporter;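 active = inhibition above the campaign mean plus 3 SD, with each screening campaign given its own cutoff, cut at about 60% in these data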;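 also: 0% = DMSO treated cells and 100% = gossypol at 36 µM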
NCOA2 inhibitor: inhibition of GAL4-SRC2 driven luciferase reporter, primary screen, SRC2 inhibitor project, cell-based, luminescence; Nuclear receptor coactivator 2 (Homo sapiens), Q15596; HEK293 GAL4-SRC2 luciferase reporter; inhibition, % at 9 µM; actives 0.17% (n = 370,000); AID 651957, 2012;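 active = inhibition above the mean inhibition of all tested compounds plus 3 SD, set per campaign, cut at about 52% in these data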;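 also: 0% = DMSO treated cells and 100% = cells given Gossypol at 36 µM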
COUP-TFII inh: NR2F2 transcriptional activity inhibitors, primary screen, cell-based, luciferase reporter, HEK293T, luminescence. COUP transcription factor 2 (Homo sapiens), P24468. HEK293T NGFI-A luciferase reporter. inhibition, % at 8.6 µM. actives 0.7% (n = 370,000). AID 686940, 2013;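 active = inhibition above a per-plate cutoff, mean inhibition of test wells between control levels plus 3 SD, cut at about 38% in these data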;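 also: cells cotransfected with COUP-TFII expression vector driving the NGFI-A reporter; 0% = median of COUP-TF2 test wells and 100% = reporter-only cells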
SRC3 inh: SRC3 coactivator transcriptional activity inhibitors, primary screen, cell-based, luminescence; Nuclear receptor coactivator 3 (Homo sapiens), Q9Y6Q9; HEK293 GAL4-SRC3 luciferase reporter; inhibition, % at 3.6 µM; actives 0.17% (n = 360,000);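 active = inhibition above a per-campaign cutoff, the mean of all compounds plus 3 SD, cut at about 60% in these data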;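 also: 0% = DMSO-treated cells and 100% = gossypol-treated cells at 36 µM; higher means less SRC3-driven luciferase light from the GAL4 reporter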
GalR3 antag conf: GalR3 antagonist hit confirmation, cell-based, fluorescence, triplicate; shares compounds with GalR3 antag; HEK293 GalR3 CNG cAMP biosensor, membrane potential fluorescence; galR3 fused to GalR1 carboxy tail; challenged with forskolin and galanin at EC90; inhibition, % at 3 µM; actives 59% (n = 1,600); AID 652245, 2013;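 active = inhibition above the primary screen's cutoff, the mean inhibition of all screened compounds plus 3 SD, cut at about 13% in these data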;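 also: 0% = forskolin plus galanin and 100% = forskolin alone with DMSO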
CNG parental: nonspecific cAMP agonists in parental HEK-CNG cells, counter-screen for GalR3 antagonist project, cell-based, fluorescence, high throughput; shares compounds with GalR3 antag; actives 10% (n = 1,600); HEK293-CNG parental cells, cAMP membrane potential fluorescence; normalised: DMSO wells 0%, forskolin wells 100%; activation, % at 3 µM; AID 652268, 2013; in the data active = activation above about 1.3%
Numbers without * were called inactive; / = not tested or not shown.

SMILES	NR5A2 inv ag	GalR3 antag	SRC1 inh	NCOA2 inhibitor	COUP-TFII inh	SRC3 inh	GalR3 antag conf	CNG parental
Cc1ccccc1-c1nnn(CC(=O)Nc2ccc3c(c2)OCCO3)n1	-8	16*	-15	10	1	2	19*	1
FC(F)(F)c1ccccc1Cc1c(-c2ccco2)nc2c3ccccc3ccn12	/	19*	/	-31	-5	/	35*	1
O=C(CSc1nc2ccccc2c(=O)n1-c1ccc(Cl)cc1)NNC(=S)Nc1ccccc1	/	/	/	-25	0	/	/	/
O=C(/C=C/c1cn(-c2ccccc2)nc1-c1cccnc1)NCCN1CCOCC1	15	18*	4	12	-11	8	14*	0
COc1ccc(/C=C/C2=NNC(=O)CC2)cc1	-66	15*	-63	-34	-2	-53	9	0
C/C(=N/NC(=O)c1ccoc1C)c1cccs1	/	/	/	-46	-46	/	/	/
CCCOC(=O)CCCC[C@H]1SC[C@@H](NC(=O)OC)[C@H]1NC(=O)OC	2	14*	14	-2	0	8	5	0
CCCc1ccc(O)c(N=Cc2cc(Br)cc(OCC)c2O)c1	4	16*	-26	-2	8	9	5	0
NC(=O)c1cn(-c2ccccc2)nc1-c1cc2ccccc2oc1=O	2	108*	-6	3	14	7	95*	0
COc1ccc(-n2c(SCC(=O)NCCCSC)nnc2-c2ccncc2)cc1	/	/	/	-14	-11	/	/	/
CC(C)(C)c1ccc(-c2nnc(SCC(=O)Nc3ccc(Oc4ccccc4)cc3)n2Cc2ccco2)cc1	/	/	/	-4	6	/	/	/
C=CCN1[C@@H](Cc2ccccc2)COc2cccc(N3CCCC3)c2S1(=O)=O	/	/	/	27	-8	/	/	/
CCCOc1ccc(C2NC(=O)NC2=O)cc1 (configuration not stated)	19	11	-21	-14	8	1	/	/
CCOC(=O)c1ccc(NC(=O)c2nc[nH]c2C(=O)NC2CCN(C(=O)OC(C)(C)C)CC2)cc1	16	17*	-13	-11	-9	1	10	0
COC(=O)[C@]1(C)CCC[C@@]2(C)C3CC[C@@]4(C)C[C@]3(CCC21)CC(=O)N4 (some centres not stated)	19	-5	-3	-8	4	14	/	/
CCCOc1ccc(C(=O)NC(=S)NNC(=O)c2c(-c3ccccc3)noc2C)cc1	-35	6	-32	-5	-20	-11	/	/
Cc1cc(NC(=O)c2ccc(Cn3nc(C)c(Br)c3C)o2)no1	-3	-4	14	2	1	11	/	/
COc1ccc(OC)c(S(=O)(=O)n2c(CN3CCOCC3)nc3ccccc32)c1	/	/	/	-13	-9	/	/	/
Cc1cccc(C(=O)Nc2nc3ncccn3c2-c2ccc(F)c(F)c2)c1	/	/	/	-10	-5	/	/	/
O=[N+]([O-])c1ccccc1-c1cc(-c2cc(Cl)ccc2O)n[nH]1	-16	19*	-20	-25	10	-11	-2	-2
CCOC(=O)c1c(C)c2c(n1C)CCC/C2=N\O	-14	66*	-12	6	-33	-8	32*	0
CS(=O)(=O)c1ncc(Cl)c(C(=O)Nc2ccc3ccccc3c2)n1	-59	20*	-136	13	-18	-43	-2	0
O=C1C(CN2CCCC2)CCCC1CN1CCCC1 (configuration not stated)	-29	15*	-6	-27	-70	2	-1	1
Cc1ccc2c(c1)nnn2C1CCN(S(=O)(=O)c2ccc(C(=O)O)cc2)CC1	-14	-1	-6	-14	-6	14	/	/
CCOC(=O)C1=NOC(C(=O)NCc2ccccc2)(C(=O)c2ccc(OC)cc2)C1 (configuration not stated)	/	/	/	-8	-14	/	/	/
SMILES	NR5A2 inv ag	GalR3 antag	SRC1 inh	NCOA2 inhibitor	COUP-TFII inh	SRC3 inh	GalR3 antag conf	CNG parental
CCOC(=O)[C@@]12CN(C(=O)OC(C)(C)C)CC=C1N(Cc1ccc(OC)cc1)C(=O)[C@H]2CC(=O)N1CCCCC1	/	/	/	10	7	/	/	/
Cc1cc(/C=N/n2c(COc3ccccc3)nc3ccccc3c2=O)c(O)c([N+](=O)[O-])c1	-9	31*	-31	21	-2	17	44*	-1
Cc1csc2ncnc(N3CCN(C(=S)Nc4ccc(C(F)(F)F)cc4)CC3)c12	3	67*	22	20	17	11	93*	1.8*
COCCNC(=O)C/C(C)=N/NC(=O)C(=O)NC1CCCCC1	-1	13*	-69	30	-13	10	2	0
Cc1ccc(CNC(=O)c2ccc(N3CCC4(CC3)CC(c3cccc(Br)c3)=NO4)c(NC(=O)c3ccccc3)c2)cc1	5	14*	-5	16	-53	5	23*	1
S=C(Nc1cccc(Cl)c1)OCCN1CCCC12CCC(c1ccccc1)CC2 (configuration not stated)	/	/	/	/	-12	/	/	/
CCn1c(C)c(C(C)=O)c(N2CCN(c3ccccc3)CC2)nc1=S	-5	42*	-2	7	12	-1	3	0
Cn1c2ccccc2c2cnn(CC(=O)O)c(=O)c21	4	/	-2	-9	-14	-2	1	1
COc1ccc(-c2csc(NC(C)=O)n2)cc1OC	-16	0	-29	-39	-10	-1	/	/
Cc1nn(C)c(Nc2ccc(Br)cc2)c1Br	25	49*	-1	5	36	30	86*	-1

Bioassay records deposited in PubChem by The Scripps Research Institute Molecular Screening Center.
